Results filed as inconclusive are left out.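 The calls were made as follows, unless noted: active = compounds whose dose series gives a full or clear partial fitted curve of increased nuclear translocation; inconclusive = weak partial curve or effect only at the top dose; inactive = no dose-dependent translocation response.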
System: not listed separately
Experiment: Stat Signaling Pathway (AID 446; active = well fitted curve in either direction with a large enough effect, not every such curve was filed as active;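 also: ME-180 cervical cancer cells given 40 pM IL-6 alongside compound; SIE-controlled beta-lactamase reporter measured as 460/530 nm FRET emission ratio; % is scaled to controls: 0 for no effect and ±100 for the full control effect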)
Settings: ME-180 (cervical carcinoma) SIE beta-lactamase reporter, IL-6 stimulated, 5 h; at 7.69 µM (top of the series) unless noted
How it was run: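 FRET read-out (405 nm excitation, 460/530 nm emission) of a beta-lactamase reporter under a STAT-inducible element in ME-180 cervical carcinoma cells. Cells with compound receive 40 pM IL-6 for 5 h. Values are normalised to AC90 stimulation and AC90 JAK-inhibitor controls.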

activity, negative = inhibition, inactive:
O=C1c2cccc([N+](=O)[O-])c2C(=O)N1c1ncn[nH]1 4.03%, O=C1c2ccccc2C(=O)c2c1ccc(N1C(=O)c3ccccc3C1=O)c2-c1c(N2C(=O)c3ccccc3C2=O)ccc2c1C(=O)c1ccccc1C2=O 12%, Cc1ccc(S(=O)(=O)OCC(=O)O)cc1 5.39%, O=c1[nH]c(SCc2ccccc2[N+](=O)[O-])nc2nc[nH]c12 10.1%, CC1(C)N=C(N)N=C(N)N1c1cccc(OCc2cccc(N)c2)c1 -3.01%, Cc1[nH]c(N)nc(=S)c1CCCNc1ccccc1 3.47%, FC(F)(F)c1nc2nc(Cl)c(Cl)nc2n1CCCN1CCOCC1 2.08%, CN(C)Cc1c[nH]c2nc[nH]c(=O)c12 1.72%, Cc1cc(N2CCOCC2)nc2ccc(Cc3ccc4nc(N5CCOCC5)cc(C)c4c3)cc12 -14.5%, NS(=O)(=O)c1cc(C(=O)O)c(Cl)c([N+](=O)[O-])c1Cl 13.1%, C[C@H](C(=O)c1ccncc1)c1ccccn1 8.11%, CC(C)(C)c1ccc(-c2nnc(SCc3ccc(Cl)cc3)n2-c2cccc(C(F)(F)F)c2)cc1 3.24%, c1ccc2sc(SCN(C3CCCCC3)C3CCCCC3)nc2c1 -3.43%, CC(C)(C)c1ccc(O)c(CN(Cc2cc(C(C)(C)C)ccc2O)C2CCCCC2)c1 6.32%, C[N@@+]1(CC[N@@+]2(C)CCC[C@H]2c2cccnc2)CCC[C@@H]1c1cccnc1 -5.44%, CN(Cc1cc(Br)cc(Br)c1O)Cc1c(O)ccc2ccccc12 -8.41%, CN(C)CN1CSC(=S)N(CN(C)C)C1 0.0184%, CN(C)c1ncnc2c1ncn2CCn1cnc2c(N(C)C)ncnc21 11.6%, O=S1(=O)CCN(c2ccccc2CC(c2c[nH]c3ccccc23)c2c[nH]c3ccccc23)CC1 -20.7%, Clc1ccc(CSC2=NCCN2)cc1Cl -8%, Cn1c(=O)c(CCc2ccccc2)nc2cnc(N3CCNCC3)nc21 11.7%, c1ccc(CO[C@H]2NCCN2Cc2ccccc2)cc1 12.8%, O=C(O)c1ccccc1-c1ccccc1C(=O)Nc1ccc2c(c1)[nH]c(=O)c1ccccc12 -25.4%, COCCn1c(=O)c(-c2cc(F)cc(F)c2)nc2cnc(Oc3ccc(OC)cc3)nc21 -2.08%, O=c1c(-c2ccccc2)nc2cnc(Oc3ccccc3)nc2n1C1CC1 -5.21%, CN1CCN(CN2C(=O)C3C4C=CC(C3C2=O)C2C3C(=O)N(CN5CCN(C)CC5)C(=O)C3C42)CC1 (stereo not given) 11%, NC[C@@H](O)CSCc1ccc(Cl)cc1 0.417%, CC(=O)[C@H](C(=N)C#N)C(=O)Nc1ccccc1 13.1%, Cc1cc(Cl)ccc1Nc1sc(C(=O)c2cc3cc(Cl)ccc3o2)c(N)c1C#N -13.7%, CC(C)[C@@H]1O[C@H](/C=C\c2ccccc2)OCC1(C)C 8.84%, C[C@@H](C(=O)O)/C(=C/c1ccc2c(c1)OCO2)C(=O)O -5.22%, c1nnc(NCNc2nncs2)s1 -7.18%, S[C@@H]1CCCN(Cc2ccccc2)C1 2.98%, NC(=O)N[C@H](CC(=O)O)C(=O)O -0.625%, CC(=O)n1c(COS(C)(=O)=O)nc2ccccc21 -1.19%, c1ccc(CCN2CCN=C2Cc2ccccc2)cc1 14.6%, NNC(=O)CCSc1ccccc1 -4.96%, O=C(O)CSc1n[nH]c(=O)[nH]c1=O 13.4%, Cc1ccc(CSC(N)=Nc2ccccc2)cc1C -10.5%, c1cncc(CNCc2cccnc2)c1 12.4%

Molecular target: Glucocorticoid receptor (Homo sapiens) (UniProt P04150)
Sequence (P04150 whole entry, looked up): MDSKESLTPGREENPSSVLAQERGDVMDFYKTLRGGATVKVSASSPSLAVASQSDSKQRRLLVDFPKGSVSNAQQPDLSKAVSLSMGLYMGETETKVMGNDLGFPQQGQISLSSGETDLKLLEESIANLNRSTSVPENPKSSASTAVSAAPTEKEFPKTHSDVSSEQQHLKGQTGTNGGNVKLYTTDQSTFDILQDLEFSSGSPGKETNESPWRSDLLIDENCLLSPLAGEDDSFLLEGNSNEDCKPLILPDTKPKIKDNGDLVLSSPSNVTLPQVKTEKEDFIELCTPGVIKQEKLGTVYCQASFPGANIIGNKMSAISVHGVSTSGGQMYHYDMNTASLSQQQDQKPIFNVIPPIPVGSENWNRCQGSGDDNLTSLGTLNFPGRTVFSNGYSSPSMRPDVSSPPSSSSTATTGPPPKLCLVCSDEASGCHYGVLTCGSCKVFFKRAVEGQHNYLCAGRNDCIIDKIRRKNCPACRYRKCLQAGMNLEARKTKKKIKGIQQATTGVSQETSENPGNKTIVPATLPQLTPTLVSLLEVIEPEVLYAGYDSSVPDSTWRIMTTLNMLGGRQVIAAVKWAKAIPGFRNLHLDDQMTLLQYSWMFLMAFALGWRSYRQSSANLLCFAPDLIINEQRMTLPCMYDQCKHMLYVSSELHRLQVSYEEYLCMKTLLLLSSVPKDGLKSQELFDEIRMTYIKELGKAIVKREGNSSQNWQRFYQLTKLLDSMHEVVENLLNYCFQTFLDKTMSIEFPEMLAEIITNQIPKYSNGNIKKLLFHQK
Experiment: GR-GFP Redistribution (AID 450); also: potency is read from the fitted curve at half-maximal effect
Settings: U2OS GR-GFP nuclear translocation, laser cytometry, 2 h

Potency, inactive:
O=C1c2cccc([N+](=O)[O-])c2C(=O)N1c1ncn[nH]1 > 46 µM, O=C1c2ccccc2C(=O)c2c1ccc(N1C(=O)c3ccccc3C1=O)c2-c1c(N2C(=O)c3ccccc3C2=O)ccc2c1C(=O)c1ccccc1C2=O > 46 µM, Cc1ccc(S(=O)(=O)OCC(=O)O)cc1 > 46 µM, O=c1[nH]c(SCc2ccccc2[N+](=O)[O-])nc2nc[nH]c12 > 46 µM, CC1(C)N=C(N)N=C(N)N1c1cccc(OCc2cccc(N)c2)c1 > 46 µM, Cc1[nH]c(N)nc(=S)c1CCCNc1ccccc1 > 46 µM, FC(F)(F)c1nc2nc(Cl)c(Cl)nc2n1CCCN1CCOCC1 > 46 µM, CN(C)Cc1c[nH]c2nc[nH]c(=O)c12 > 46 µM, Cc1cc(N2CCOCC2)nc2ccc(Cc3ccc4nc(N5CCOCC5)cc(C)c4c3)cc12 > 46 µM, NS(=O)(=O)c1cc(C(=O)O)c(Cl)c([N+](=O)[O-])c1Cl > 46 µM, C[C@H](C(=O)c1ccncc1)c1ccccn1 > 46 µM, CC(C)(C)c1ccc(-c2nnc(SCc3ccc(Cl)cc3)n2-c2cccc(C(F)(F)F)c2)cc1 > 46 µM, c1ccc2sc(SCN(C3CCCCC3)C3CCCCC3)nc2c1 > 46 µM, CC(C)(C)c1ccc(O)c(CN(Cc2cc(C(C)(C)C)ccc2O)C2CCCCC2)c1 > 46 µM, C[N@@+]1(CC[N@@+]2(C)CCC[C@H]2c2cccnc2)CCC[C@@H]1c1cccnc1 > 46 µM, CN(Cc1cc(Br)cc(Br)c1O)Cc1c(O)ccc2ccccc12 > 46 µM, CN(C)CN1CSC(=S)N(CN(C)C)C1 > 46 µM, CN(C)c1ncnc2c1ncn2CCn1cnc2c(N(C)C)ncnc21 > 46 µM, O=S1(=O)CCN(c2ccccc2CC(c2c[nH]c3ccccc23)c2c[nH]c3ccccc23)CC1 > 46 µM, Clc1ccc(CSC2=NCCN2)cc1Cl > 46 µM, Cn1c(=O)c(CCc2ccccc2)nc2cnc(N3CCNCC3)nc21 > 9.22 µM, c1ccc(CO[C@H]2NCCN2Cc2ccccc2)cc1 > 46 µM, O=C(O)c1ccccc1-c1ccccc1C(=O)Nc1ccc2c(c1)[nH]c(=O)c1ccccc12 > 46 µM, COCCn1c(=O)c(-c2cc(F)cc(F)c2)nc2cnc(Oc3ccc(OC)cc3)nc21 > 9.22 µM, O=c1c(-c2ccccc2)nc2cnc(Oc3ccccc3)nc2n1C1CC1 > 9.22 µM, CN1CCN(CN2C(=O)C3C4C=CC(C3C2=O)C2C3C(=O)N(CN5CCN(C)CC5)C(=O)C3C42)CC1 (stereo not given) > 46 µM, NC[C@@H](O)CSCc1ccc(Cl)cc1 > 46 µM, CC(=O)[C@H](C(=N)C#N)C(=O)Nc1ccccc1 > 46 µM, Cc1cc(Cl)ccc1Nc1sc(C(=O)c2cc3cc(Cl)ccc3o2)c(N)c1C#N > 46 µM, CC(C)[C@@H]1O[C@H](/C=C\c2ccccc2)OCC1(C)C > 46 µM, C[C@@H](C(=O)O)/C(=C/c1ccc2c(c1)OCO2)C(=O)O > 46 µM, c1nnc(NCNc2nncs2)s1 > 46 µM, S[C@@H]1CCCN(Cc2ccccc2)C1 > 46 µM, NC(=O)N[C@H](CC(=O)O)C(=O)O > 46 µM, CC(=O)n1c(COS(C)(=O)=O)nc2ccccc21 > 46 µM, c1ccc(CCN2CCN=C2Cc2ccccc2)cc1 > 46 µM, NNC(=O)CCSc1ccccc1 > 46 µM, O=C(O)CSc1n[nH]c(=O)[nH]c1=O > 46 µM, Cc1ccc(CSC(N)=Nc2ccccc2)cc1C > 46 µM, c1cncc(CNCc2cccnc2)c1 > 46 µM

— PubChem BioAssay (NCATS)
